24 compounds from PubChem BioAssay (NCI) can be followed below.

About 83,000 compounds went through this panel and 20% of them were active in at least one assay; those are over-represented in the sample as a whole.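 Treatment: one concentration, 48 hours, 96-well format. Scoring: percent growth, with anything below 10 considered active.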 A number with no mark means an inactive call. Calls of active or inactive are those of the source.

For this assay, the system named is TK-10 renal. Briefly: NCI-60 one-dose screen, 48 h (100 = growth as untreated, 0 = no growth, -100 = all killed). Conditions: 10 µM unless noted.
As for `CC1=C(NCCN2CCCC2)C(=O)c2c(OCc3cccc(Cl)c3)cccc2C1=O`, the growth was 74.1%.

Turning to `O=C(CCN1CCOCC1)Nc1ccc(Cn2nnc3c2C(=O)c2nnn(Cc4ccc(NC(=O)CCN5CCOCC5)cc4)c2C3=O)cc1`, the growth is 123%.

For `NC1=CSC2=N/C(=C\c3ccc(Cl)cc3)C(=O)N12`, the growth is 72.8%.

`Cc1sc2nc3[nH]/c(=C\c4ccc(Cl)cc4)c(=O)n3c(=O)c2c1C`: the growth is 102%.

Take `COc1ccc2nc3cc(Cl)ccc3c(N3CCN(c4ccnc(N5CCN(C)CC5)n4)CC3)c2c1`: the growth was 8.16% (active).

Turning to `CN(C)CCCC(=O)Nc1ccc(Cn2nnc3c2C(=O)c2nnn(Cc4ccc(NC(=O)CCCN(C)C)cc4)c2C3=O)cc1`, the growth was 116%.

Consider `CCCCCCCCCCCCCCCCNCCC[C@@H](C)[C@H]1CC[C@H]2[C@@H]3[C@H](OCCCN)C[C@@H]4C[C@H](OCCCN)CC[C@]4(C)[C@H]3C[C@H](OCCCN)[C@]12C`, for which the growth was -60.3% (active).

As for `O=C(Nc1cccc2[nH]c(C(F)(F)F)nc12)c1ccc(Br)cc1F`, the growth is 52.8%.

Take `CCCCNc1ccc2c3c1cccc3c(=O)n1c3ccccc3nc21`: the growth is 70.2%.

As for `COc1ccc(/C=C2\N=C3SC=C(N)N3C2=O)cc1`, the growth was 19.5%.

On to `COc1ccc2nc3cc(Cl)ccc3c(N3CCN(c4nccc(Nc5ccc(Cl)cc5)n4)CC3)c2c1`, for which the growth was 55.8%.

As to `CC1=C(NCCN2CCCC2)C(=O)c2c(OCc3ccc(F)c(Cl)c3)cccc2C1=O`, the growth was 69.1%.

As to `O=C1C[C@H](N2C(=O)c3ccccc3S2(=O)=O)C2CO[C@@H]1O2`, the growth is 92.4%.

Consider `Cc1ccc(S(=O)(=O)n2cc(-c3csc(-c4cn(C)c5ncccc45)n3)c3ccccc32)cc1`, for which the growth was 91.3%.

On to `COc1ccc(-c2cnoc2-c2cc(OC)c3c(c2)OCCO3)cc1`, for which the growth is 71.8%.

In the case of `COc1ccccc1-c1ccc2c(N)c(C(=O)c3ccc4c(c3)OCO4)sc2n1`, the growth is 73.8%.

For `COc1ccc(/C=c2/c(=O)[nH]c3nc4sc(C)c(C)c4c(=O)n23)cc1`, the growth was 101%.

As to `CC(=O)N1CC(Nc2ccc(OC(F)(F)F)cc2)=CC1=O`, the growth was 51.9%.

On to `CCC(C)[C@@H]1NC(=O)[C@@H]2CCCN2C(=O)[C@H](Cc2ccccc2)NC(=O)[C@@H]2CCCN2C(=O)[C@H](Cc2ccccc2)NC(=O)[C@@H]2CCCN2C(=O)[C@H](Cc2ccccc2)NC1=O` (some centres undefined), for which the growth is 104%.

Take `O=C1CC(c2nc3ccccc3s2)CN1C1CCCCC1` (centres undefined): the growth is 121%.

With `Cc1cc(OCc2ccc(C(F)(F)F)cc2)c2c(c1)C(=O)C=C(NCCN1CCCC1)C2=O`, the growth is 82.7%.

Consider `CCN(CC)CCC(=O)Nc1ccc(Cn2nnc3c2C(=O)c2nnn(Cc4ccc(NC(=O)CCN(CC)CC)cc4)c2C3=O)cc1`, for which the growth is 122%.

In the case of `Cn1cc(-c2nc(-c3c[nH]c4ccccc34)cs2)c2cccnc21`, the growth is 44%.

Regarding `CCN(CC)CCCC(C)N/C(=C1\C(=O)NC(=O)\C1=C(/NC(C)CCCN(CC)CC)c1cccc(OC)c1)c1cccc(OC)c1` (centres undefined), the growth was -23.4% (active).
